Here are results for 89 compounds from publication PMC4336329 (PLoS ONE, 2015).

Structures are written as SMILES. In all, about 310,000 compounds went through this assay and about 14,000 (4.5%) showed an effect of 50% or more. Effects have a minus sign here. The entries come from a sample that favours strong results as a whole.
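Further: peak tail current of the secondary pulse compared with the same well before compound.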

The target in the experiment is human ether-à-go-go-related gene (hERG) potassium channel (human, UniProt Q12809). As to the kind of experiment: primary screen, population patch clamp on CHO cells stably expressing hERG; higher = less effect of the substance.
human ether-à-go-go-related gene (hERG) potassium channel, sequence (Q12809 whole entry, looked up): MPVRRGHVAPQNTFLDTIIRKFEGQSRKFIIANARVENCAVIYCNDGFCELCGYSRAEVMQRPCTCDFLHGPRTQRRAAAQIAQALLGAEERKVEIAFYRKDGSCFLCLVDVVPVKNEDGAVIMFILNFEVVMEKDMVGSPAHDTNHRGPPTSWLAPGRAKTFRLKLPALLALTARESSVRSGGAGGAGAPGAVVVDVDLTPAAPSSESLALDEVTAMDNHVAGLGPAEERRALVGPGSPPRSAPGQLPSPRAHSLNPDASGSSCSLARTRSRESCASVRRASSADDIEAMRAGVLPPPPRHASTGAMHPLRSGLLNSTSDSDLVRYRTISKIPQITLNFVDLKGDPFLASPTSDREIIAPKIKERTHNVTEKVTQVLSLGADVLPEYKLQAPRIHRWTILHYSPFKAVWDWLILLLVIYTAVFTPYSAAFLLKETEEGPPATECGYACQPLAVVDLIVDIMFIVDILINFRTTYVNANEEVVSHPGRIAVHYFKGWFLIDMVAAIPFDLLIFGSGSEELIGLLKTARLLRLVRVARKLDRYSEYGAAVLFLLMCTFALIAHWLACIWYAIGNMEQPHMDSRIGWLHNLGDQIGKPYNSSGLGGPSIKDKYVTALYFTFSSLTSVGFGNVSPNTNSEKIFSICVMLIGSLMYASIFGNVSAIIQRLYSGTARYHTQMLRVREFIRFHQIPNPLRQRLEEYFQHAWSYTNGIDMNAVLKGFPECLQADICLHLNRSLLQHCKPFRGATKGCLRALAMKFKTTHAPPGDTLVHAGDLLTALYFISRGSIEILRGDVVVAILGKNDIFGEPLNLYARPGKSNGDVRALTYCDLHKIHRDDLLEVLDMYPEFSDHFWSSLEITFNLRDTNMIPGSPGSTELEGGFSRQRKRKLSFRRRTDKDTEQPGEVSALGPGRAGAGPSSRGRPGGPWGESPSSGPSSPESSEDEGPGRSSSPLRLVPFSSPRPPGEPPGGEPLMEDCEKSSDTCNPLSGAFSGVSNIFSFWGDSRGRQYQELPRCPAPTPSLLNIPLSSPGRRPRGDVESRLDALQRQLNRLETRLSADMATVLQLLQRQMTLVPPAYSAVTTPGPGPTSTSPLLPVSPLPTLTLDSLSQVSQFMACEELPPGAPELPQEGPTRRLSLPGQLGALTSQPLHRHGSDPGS
`CC(=O)N/N=C(\C)c1ccc2c(c1)OCCO2`: the “hERG current change (%, negative = inhibition) at 10uM” value is 11%. Regarding `CN(C)CCSCc1nnc2n1-c1ccc(Cl)cc1C(c1ccccc1Cl)=NC2.c1ccccc1`, the “hERG current change (%, negative = inhibition) at 10uM” value is given as -73.7%. Turning to `CCCC(=O)Oc1ccc(N(C(=O)CCC)S(=O)(=O)c2cccs2)cc1`, the “hERG current change (%, negative = inhibition) at 10uM” value worked out at 10.9%. Then `COc1ccc(NC(=O)CSc2cn[nH]n2)cc1OC`, with 31.4%; and `CCN(CC)CCCN=Cc1c(O)n(-c2ccccc2C)c(=O)c2ccccc12`, with -52.8%.

In the case of `O=C(c1cccs1)N1CCN(c2nc3ccccc3s2)CC1`, the “hERG current change (%, negative = inhibition) at 10uM” value stood at 0.757%. In the case of `CCN(CC)S(=O)(=O)c1ccc(-c2nnc(SCc3nnc(-c4ccc(C)cc4)o3)o2)cc1` it was 8.8%. As for `O=C(Nc1ccnn1C1CCN(C(=O)c2cc(Cl)ccc2F)CC1)C1CCOC1` (centres unmarked), the “hERG current change (%, negative = inhibition) at 10uM” value worked out at 23.6%. Consider `Cc1nnsc1Sc1ccccc1C(=O)O`, for which the “hERG current change (%, negative = inhibition) at 10uM” value is given as 8.3%.

On to `CC(=O)N(CC1CCCO1)c1nnc(-c2cnccn2)s1` (centres unmarked), for which the “hERG current change (%, negative = inhibition) at 10uM” value stood at 12.8%. Turning to `CC(=O)N(CCc1ccccc1C)Cc1cc2ccc(C)cc2[nH]c1=O`, the “hERG current change (%, negative = inhibition) at 10uM” value is listed as -18.3%. Consider `O=C(c1cccs1)N1CCCC(c2nc(-c3ccc(F)cc3)no2)C1` (centres unmarked), for which the “hERG current change (%, negative = inhibition) at 10uM” value is -51.7%.

Consider `O=C(CSc1nc2ccccc2c(=O)n1CCCN1CCOCC1)NC12CC3CC(CC(C3)C1)C2`, for which the “hERG current change (%, negative = inhibition) at 10uM” value is given as -67.8%. Then `COc1ccc(CN2CCN(C(C)C)C(CCO)C2)cc1Cn1cncn1` (centres unmarked), with 34.1%; and `COc1cc2nc(N(CCCN(C)C)C(=O)c3ccc(C(=O)c4ccccc4)cc3)sc2cc1OC.Cl`, with -70.4%. Consider `O=C(Nc1cccc(F)c1)Nc1ccc(Cl)cn1`, for which the “hERG current change (%, negative = inhibition) at 10uM” value is on record as 7.51%. For `COc1ccc(C2CC(c3cccs3)=NN2C(=O)CN2CCCCC2)cc1` (centres unmarked), the “hERG current change (%, negative = inhibition) at 10uM” value is recorded as -71.9%.

For the compound `COc1cccc(N2CCN(C(=O)C3CCCN(S(=O)(=O)c4cnc[nH]4)C3)CC2)c1` (centres unmarked), the “hERG current change (%, negative = inhibition) at 10uM” value is reported as 17.4%. For the compound `O=C(Nc1ccc(Cl)cc1)NC1CCCC1Cc1ccco1` (centres unmarked), the “hERG current change (%, negative = inhibition) at 10uM” value was -15.3%. Take `COc1ccc(S(=O)(=O)c2cnc3ccc(OC)cc3c2N2CCC3(CC2)OCCO3)cc1`: the “hERG current change (%, negative = inhibition) at 10uM” value was -28.5%. Then `Cc1cc(NC(=O)CN2CCN(S(=O)(=O)c3ccc(Cl)cc3)CC2)no1`, with -15.4%; and `CCOC(=O)c1c(CN(C)C)n(C)c2ccc(OC(C)=O)cc12.Cl`, with -41.3%. In the case of `O=C(N1CCC(n2nc(-c3ccccc3)oc2=O)CC1)C1(c2ccccc2)CC1`, the “hERG current change (%, negative = inhibition) at 10uM” value was -17.5%. In the case of `Cc1oc2nc(SCCCC(=O)NCCCO)nc(N)c2c1C` it was 9.44%; in that of `CC(C)NC(=S)N1CCN(C(c2ccccc2)c2ccccc2)CC1`, -34.7%; in that of `CCCCNC(=S)NNC(=O)c1cc(-c2cccnc2)nc2ccccc12`, -7.41%.

On to `CN(CCC(=O)Nc1ccc(Cl)cc1)Cc1ccccc1.Cl`, for which the “hERG current change (%, negative = inhibition) at 10uM” value stood at -39.9%.

Take `CC(C)OC(=O)Nc1ccc2c(c1)N(C(=O)CCN(C)C)c1ccccc1CC2.Cl`: the “hERG current change (%, negative = inhibition) at 10uM” value was -20.8%.

Turning to `CCOC(=O)c1cnc2ccc(OCC)cc2c1NCCN1CCOCC1.Cl`, the “hERG current change (%, negative = inhibition) at 10uM” value is recorded as -67.9%. Turning to `Cc1cccc(NC(=O)CN2C(=O)N/C(=C\c3ccc(-c4cccc(C(=O)O)c4)o3)C2=O)c1`, the “hERG current change (%, negative = inhibition) at 10uM” value is listed as 19.3%. Then `CN(C)C(CNC(=O)c1cccs1)c1cccnc1` (centres unmarked), with 18.7%; and `CCn1c(C2CC(=O)N(c3cc(C)cc(C)c3)C2)nc2ccccc21` (centres unmarked), with -2.71%; and `COc1ccc(CNCc2c(O)c(Cl)cc3c(C)c(C)c(=O)oc23)c(OC)c1.Cl`, with -3.6%. With `COC1CCN(C(=O)CC2C(=O)NCCN2CC2CCCCC2)CC1` (centres unmarked), the “hERG current change (%, negative = inhibition) at 10uM” value was 13.3%. Consider `O=C(CSc1nc(-c2ccccc2)cs1)N1CCc2ccccc21`, for which the “hERG current change (%, negative = inhibition) at 10uM” value was 3.61%. In the case of `CC(=O)c1cccc(NC(=O)c2ccc(Br)o2)c1` it was -1.49%; in that of `O=C(NCc1ccc(Cl)cc1)c1ccc2c(=O)n(CC3CCCO3)c(=S)[nH]c2c1` (centres unmarked), 7.01%. In the case of `CCOc1ccccc1N1CCN(C(=O)COc2ccc3c(C)cc(=O)oc3c2)CC1`, the “hERG current change (%, negative = inhibition) at 10uM” value turned out to be -6.28%. In the case of `Cc1ccc(CN2C(=O)CNC2=S)cc1` it was 9.68%. Take `CC(C(=O)c1ccccc1)n1cnc2ccccc2c1=O` (centres unmarked): the “hERG current change (%, negative = inhibition) at 10uM” value was -2.46%. Consider `O=C(Nc1ccccn1)c1ccc2c(c1)S(=O)(=O)c1ccccc1C2=O`, for which the “hERG current change (%, negative = inhibition) at 10uM” value was 6.46%.

For the compound `Cc1nn2c(Nc3ccccc3)c3c(nc2c1-c1ccccc1)CCC3`, the “hERG current change (%, negative = inhibition) at 10uM” value was 14.1%.

Regarding `CC(=O)N(C)c1ccc(N=Cc2c(O)ccc3ccccc23)cc1`, the “hERG current change (%, negative = inhibition) at 10uM” value is -20.9%. In the case of `C=CCSc1ncccc1C(=O)NCCc1ccc(Cl)cc1` it was 6.54%; in that of `Cc1ccc(C(=O)N/C(=C\c2ccc([N+](=O)[O-])cc2)C(=O)NCCc2ccccc2)cc1`, -33.8%. In the case of `C/C(=N\O)C(C)(C)Nc1ccccc1F` it was 4.26%; in that of `COc1cc(/C=C/c2cccc[n+]2C)ccc1OCC(=O)Nc1ccccc1C.[I-]`, 8.13%; in that of `COc1ccccc1-n1cc([C@@H]2C[C@H]3CN(c4ccccc4)C(=O)[C@]34CCCN24)cn1`, -17.1%.

As for `O=C(C1CC1)N(Cc1ccco1)c1nc(-c2ccccc2)cs1`, the “hERG current change (%, negative = inhibition) at 10uM” value is reported as -8.62%.

For `CCOc1ccc(N2CC(C(=O)NCCc3ccc(F)cc3)CC2=O)cc1` (centres unmarked), the “hERG current change (%, negative = inhibition) at 10uM” value is on record as -65.8%. Consider `O=C(COC(=O)CC1CCCC1)Nc1cccc(F)c1`, for which the “hERG current change (%, negative = inhibition) at 10uM” value stood at -1.79%. In the case of `NNC(=O)CN1C(c2ccc(Br)cc2)=Nc2ccc(Br)cc2C1c1ccccc1` (centres unmarked) it was -30.8%. Then `O=C(CCNS(=O)(=O)c1ccc(OC(F)(F)F)cc1)N1CCN(C/C=C/c2ccccc2)CC1`, with -81.5%.

Consider `O=[N+]([O-])c1cc(C(F)(F)F)cc([N+](=O)[O-])c1NCCCNc1ccc([N+](=O)[O-])c2cccnc12`, for which the “hERG current change (%, negative = inhibition) at 10uM” value is 14.4%. For `Cc1occc1C(=O)NNC(=O)CN1C(=O)NC(C)(c2ccccc2)C1=O` (centres unmarked), the “hERG current change (%, negative = inhibition) at 10uM” value stood at 19.1%. On to `C#CCNC(=O)C1=C[C@H](c2coc3ccccc3c2=O)[C@@H](CCCO)[C@H](OCC)O1`, for which the “hERG current change (%, negative = inhibition) at 10uM” value is -23.3%. On to `CCOC(=O)C1CCN(CC(O)COc2ccc(C(C)(C)C)cc2)CC1.Cl` (centres unmarked), for which the “hERG current change (%, negative = inhibition) at 10uM” value is listed as -70.4%. In the case of `C=CCc1ccc(OC(=O)c2ccccc2)c(OC)c1` it was 5.73%; in that of `O=C1CN(C(=O)c2ccc(Br)o2)C(c2ccccc2)c2cc(Br)ccc2N1` (centres unmarked), -23.6%; in that of `CN1C(C(=O)NCc2cccc(C(F)(F)F)c2)CC2Cn3c(nc4cc5ccccc5cc43)C21` (centres unmarked), -63.1%.

On to `CCOCCCNC(=O)COc1ccc(OC)cc1`, for which the “hERG current change (%, negative = inhibition) at 10uM” value was 13.2%. In the case of `N#Cc1c(Cl)nsc1NCCN1CCOCC1` it was 15.4%; in that of `Cc1cccc(C(=O)Nc2nnc(Cc3c[nH]c4ccccc34)s2)c1`, 12.7%.

`COc1ccccc1NC(=O)COc1ccc(Br)cc1CNCCCN1CCOCC1.Cl`: the “hERG current change (%, negative = inhibition) at 10uM” value is reported as -58.6%. Then `O=C(Nc1ccnn1C1CCN(Cc2cc(Cl)ccc2O)CC1)C1CC1`, with -55%. With `CC(=O)c1cccc(NC(=O)N2CCCC2C(=O)NCc2ccccc2)c1` (centres unmarked), the “hERG current change (%, negative = inhibition) at 10uM” value is 15%. Then `O=C(OCC(=O)N1CCN(C(=O)c2ccco2)CC1)c1cc(-c2ccco2)nc2ccccc12`, with -69.7%; and `O=C(O)CN1CCc2ccccc2C1`, with 21.3%. On to `Nc1nnc(Cc2cccc(Br)c2)s1`, for which the “hERG current change (%, negative = inhibition) at 10uM” value was 3.51%. Consider `Cc1ccccc1NC(=O)N1CCN(C/C=C/c2ccccc2)CC1`, for which the “hERG current change (%, negative = inhibition) at 10uM” value came out at -22.7%.

With `CCN(CC)CCCC(C)NC(=O)c1cccc(S(=O)(=O)N2CCc3ccccc32)c1.Cl` (centres unmarked), the “hERG current change (%, negative = inhibition) at 10uM” value is -58.5%. For `CCCCCn1c(N2CCN(Cc3ccccc3)CC2)nc2c1c(=O)[nH]c(=O)n2C`, the “hERG current change (%, negative = inhibition) at 10uM” value is -74.8%.

Regarding `COC(=O)C1=C(c2c(C)noc2C)C[C@@H]2CC[C@H]1N2C(=O)NCc1ccco1`, the “hERG current change (%, negative = inhibition) at 10uM” value was 19%. As for `COc1ccccc1NC(=S)N1C2CCC1CC(NC(=O)NC13CC4CC(CC(C4)C1)C3)C2` (centres unmarked), the “hERG current change (%, negative = inhibition) at 10uM” value is recorded as -2.49%. Then `Cc1ccc(S(=O)(=O)N2CCCCC2)cc1C(=O)NCCc1ccccc1`, with 11.2%; and `COc1ccc(-n2nc(C(=O)NCC(=O)NCCCN3CCOCC3)c3ccccc3c2=O)cc1Cl`, with -12.6%. On to `COC(=O)c1ccccc1NC(=O)c1cccc(COc2ccccc2Cl)c1`, for which the “hERG current change (%, negative = inhibition) at 10uM” value is given as 10.6%. In the case of `CC[C@]12C=CCN3CCC4(c5cc(Br)c(OC)cc5N(C)C4[C@@](O)(C(=O)OC)[C@@H]1OC(C)=O)C32` (some centres unmarked) it was 7.6%; in that of `CCOC(=O)c1cc2nc(-c3ccccc3)cc(C)n2n1`, 5.61%.

Take `COc1ccc(C(=O)OCn2nnc3ccccc3c2=O)cc1[N+](=O)[O-]`: the “hERG current change (%, negative = inhibition) at 10uM” value was 13.6%. In the case of `Cc1cc(C)c2oc(-c3ccc(C)c(NC(=S)NC(=O)/C=C/c4ccco4)c3)nc2c1`, the “hERG current change (%, negative = inhibition) at 10uM” value amounted to 11.2%. Then `CN1CCCN(C(=O)c2cc(-c3ccc(Cl)c(Cl)c3Cl)nc3ccccc23)CC1.Cl`, with -69%; and `O=S(=O)(c1ccc(Br)cc1)N1CCN(c2ccc3nnc(-c4ccccc4)n3n2)CC1`, with -32%. Turning to `COCc1ccc(CN2CCCC(C(=O)c3sccc3C)C2)o1` (centres unmarked), the “hERG current change (%, negative = inhibition) at 10uM” value was 5.56%. Consider `O=C(N/N=C/c1ccc([N+](=O)[O-])o1)C1CCCC1`, for which the “hERG current change (%, negative = inhibition) at 10uM” value is recorded as 10.6%. For `CCOC(=O)Nc1sc2c(c1C(N)=O)CCC(C)C2` (centres unmarked), the “hERG current change (%, negative = inhibition) at 10uM” value is 16.4%. In the case of `Cl.c1ccc2c(c1)oc1c(NCCCN3CCOCC3)ncnc12` it was -22.4%; in that of `COc1ccc(NC(=O)COC(=O)c2cc([N+](=O)[O-])ccc2N2CCOCC2)cc1`, -29.3%.

With `O=C(NCc1ccccc1)c1ccc2nc(N3CCOCC3)sc2c1`, the “hERG current change (%, negative = inhibition) at 10uM” value is listed as -5.89%.
